# Measured values as given in PubChem BioAssay (NCATS).
# A number with no mark means an inactive call. Inconclusive results are not listed. Entries that show only a call come without a potency. Active and inactive are the calls of the source. Unless noted, the call rests on the fitted dose curve; in most records, active means well fitted curve in the direction sought with a large enough effect; inconclusive means small, poorly fitted or top-dose-only effect, or another doubt; inactive means no such curve, though single readings can be large; an effect the other way counts as inactive or inconclusive.
# Columns and labels:
# [1] = target: Cytochrome P450 2C9 (Homo sapiens) (UniProt P11712); experiment: qHTS Assay for Inhibitors and Substrates of Cytochrome P450 2C9 (AID 883); further: nearly all actives have a fitted effect of over 60% in size; further: potency means the concentration at half of the fitted maximal effect
# Outline: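 Turnover of Luciferin-H (100uM, KM) by 10nM human CYP2C9 was measured over 60 min at 37C with NADPH regeneration; inhibitors and some substrates reduce luminescence. Data normalized to sulphaphenazole 57uM.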
# [2] = target: Cytochrome P450 3A4 (Homo sapiens) (UniProt P08684); experiment: qHTS Assay for Inhibitors and Substrates of Cytochrome P450 3A4 (AID 884); further: nearly all actives have a fitted effect of over 50% in size; further: potency means the concentration at half of the fitted maximal effect
# Outline: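 Luminescent readout of luciferin produced by CYP3A4 (20 nM) dealkylation of Luciferin-PPXE, 25 uM (its KM). NADPH-driven reaction ran 60 min at RT after 10 min compound preincubation; data scaled to 57 uM ketoconazole as 100% inhibition.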
# [3] = target: Cytochrome P450 3A4 (Homo sapiens) (UniProt P08684); experiment: qHTS Assay for Activators of Cytochrome P450 3A4 (AID 885); further: nearly all actives have a fitted effect of over 65% in size
# Outline: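 Using 20nM recombinant human CYP3A4 in potassium phosphate (200mM), substrate Luciferin-PPXE at 25uM, luminescent luciferin detection followed a 60-min RT NADPH reaction; data scaled to 57 uM ketoconazole.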
# [4] = target: Cytochrome P450 2D6 (Homo sapiens) (UniProt P10635); experiment: qHTS Assay for Inhibitors and Substrates of Cytochrome P450 2D6 (AID 891); further: potency means the concentration at half of the fitted maximal effect; nearly all actives have a fitted effect of over 60% in size
# Outline: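 Luminescent read-out of luciferin formed by 5 nM human CYP2D6 demethylating 30 uM Luciferin-ME EGE (Km level) over 60 min at room temperature after NADPH regeneration addition. Data normalized to full inhibition by 1.43 uM quinidine.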
# [5] = target: Cytochrome P450 2C19 (Homo sapiens) (UniProt P33261); experiment: qHTS Assay for Inhibitors and Substrates of Cytochrome P450 2C19 (AID 899); further: nearly all actives have a fitted effect of over 60% in size; further: potency means the concentration at half of the fitted maximal effect
# Outline: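 Reactions contain 5nM enzyme, 10uM Luciferin-H EGE (KM) and 50mM KPO4; compound preincubates 10 min at 37C, NADPH regeneration starts turnover for 60 min. Luminescence after detection reagent gives activity.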
# [6] = target: Alpha-galactosidase (Coffea arabica) (UniProt Q42656); experiment: Counterscreen for Glucocerebrosidase Inhibitors: qHTS Assay for Coffee Bean alpha-Galactosidase at pH 4.5 (AID 957); further: series mostly up to about 77 µM
# Outline: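 Enzyme is added first (2 nM final), then compounds titrated from 0.7 nM to 77 uM, then 80 uM 4-methylumbelliferyl alpha-D-galactopyranoside; after 20 min at room temperature a pH 10 NaOH/glycine stop precedes fluorescence reading at 365/440 nm.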
# [7] = target: Alpha-galactosidase (Coffea arabica) (UniProt Q42656); experiment: Counterscreen for Glucocerebrosidase Inhibitors: qHTS Assay for Coffee Bean alpha-Galactosidase at pH 5.9 (AID 998)
# Outline: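 Fluorogenic 4-MU substrate hydrolysis, 80 uM substrate and 2 nM coffee bean alpha-galactosidase, pH 5.9 citrate buffer, 20 min at room temperature, then NaOH/glycine stop. Titration 0.7 nM–77 uM, normalized to no-enzyme and enzyme controls, AC50 via Hill equation.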
# [8] = Confirmation and Secondary Assay for Modulators of Hemoglobin Beta Chain Splicing at IVS2 654 locus (AID 910);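 further: HeLa cells stably carrying EGFP split by mutant beta-globin IVS2-654 intron; per-well total GFP intensity by laser scanning cytometry after 2-day treatment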
# Outline: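 Readout: per-well total peak green fluorescence (488 nm ex, 500–520 nm em) from objects 5–250 µm, reflecting correct splicing of an EGFP-654 reporter. Compounds were applied for 2 days at 37 °C to overnight-plated HeLa EGFP-654 cells; controls were DMSO and 500 nM IVS2-654 PNA.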
# [9] = target: Muscarinic acetylcholine receptor M1 (Rattus norvegicus) (UniProt P08482); experiment: qHTS Assay for Antagonists of Acetylcholine Muscarinic M1 Receptor: Measurement of IP-One Response (AID 944); further: potency means the concentration at half of the fitted maximal effect; nearly all actives have a fitted effect of over 75% in size
# Outline: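 Antagonist mode with rat M1 receptor transfected into CHO cells. Compound is added first for 10 min, carbachol at its EC80 follows for 30 min, and lysis reagents then allow TR-FRET detection of accumulated IP1.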
# [10] = Confirmation and Secondary Assay for Modulators of Hemoglobin Beta Chain Splicing at IVS2 705 locus (AID 930);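 further: HeLa cells stably expressing the EGFP-705 splicing reporter; GFP fluorescence per well restored by corrected splicing of the IVS2-705 intron in EGFP; series mostly up to about 46 µM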
# Outline: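 Splice-correction reporter: EGFP cDNA split by beta-globin intron 2 bearing the 705 mutation, stably in HeLa. Compound incubation 2 days, 37C; fluorescent objects 5-250 µm summed per well.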
# [11] = qHTS Assay for Identification of Small Molecule Antagonists for NFkB Signaling Pathway (AID 895; active means well fitted inhibition curve with a large enough effect in the signal ratio, with a control signal flat, not every such curve was filed as active; the % refers to the signal ratio; further: potency means the concentration at half of the fitted maximal effect)
# Outline: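 Beta-lactamase reporter read-out (460 and 530 nm emission ratio, 405 nm excitation, 2 hrs substrate loading RT) after 5 hr stimulation with 10 pM TNF alpha in compound-treated NFkB-bla ME-180 cells in low-serum medium.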
# [12] = target: Muscarinic acetylcholine receptor M1 (Rattus norvegicus) (UniProt P08482); experiment: qHTS Assay for Antagonists of Acetylcholine Muscarinic M1 Receptor: Kinetic Measurement of Intracellular Calcium Response (AID 943); further: potency means the concentration at half of the fitted maximal effect; nearly all actives have a fitted effect of over 75% in size
# Outline: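 Antagonism is measured as inhibition of the carbachol-evoked calcium rise in CHO cells transfected with rat M1. Cells are dye-loaded, exposed to compound for 10 min, then stimulated with 100 nM carbachol (EC80).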
# Chain of Cytochrome P450 2C19 (Homo sapiens) (P33261 whole entry, looked up): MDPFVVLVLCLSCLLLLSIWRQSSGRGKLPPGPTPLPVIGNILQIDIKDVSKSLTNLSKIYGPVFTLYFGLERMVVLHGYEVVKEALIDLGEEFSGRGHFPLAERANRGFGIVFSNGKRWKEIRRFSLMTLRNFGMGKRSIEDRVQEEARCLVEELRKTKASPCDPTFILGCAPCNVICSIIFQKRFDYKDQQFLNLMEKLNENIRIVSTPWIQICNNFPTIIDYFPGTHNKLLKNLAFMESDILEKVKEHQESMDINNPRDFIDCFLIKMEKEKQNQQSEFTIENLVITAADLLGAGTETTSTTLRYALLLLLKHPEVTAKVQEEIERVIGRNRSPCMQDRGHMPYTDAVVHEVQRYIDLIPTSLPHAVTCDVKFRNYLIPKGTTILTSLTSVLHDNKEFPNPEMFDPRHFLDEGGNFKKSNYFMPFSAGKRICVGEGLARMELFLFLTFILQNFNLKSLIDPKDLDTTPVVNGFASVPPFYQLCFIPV
# Chain of Alpha-galactosidase (Coffea arabica) (Q42656 whole entry, looked up): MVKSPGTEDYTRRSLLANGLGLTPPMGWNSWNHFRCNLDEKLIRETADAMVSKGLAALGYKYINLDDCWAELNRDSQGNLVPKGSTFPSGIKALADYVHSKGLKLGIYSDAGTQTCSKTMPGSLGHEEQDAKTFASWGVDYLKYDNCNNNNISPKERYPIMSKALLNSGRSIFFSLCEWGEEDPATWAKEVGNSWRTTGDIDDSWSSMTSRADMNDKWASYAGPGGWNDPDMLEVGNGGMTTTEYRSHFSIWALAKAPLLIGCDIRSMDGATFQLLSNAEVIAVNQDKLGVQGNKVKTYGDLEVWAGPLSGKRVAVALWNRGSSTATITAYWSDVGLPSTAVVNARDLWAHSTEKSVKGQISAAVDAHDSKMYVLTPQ
# Chain of Cytochrome P450 2D6 (Homo sapiens) (P10635 whole entry, looked up): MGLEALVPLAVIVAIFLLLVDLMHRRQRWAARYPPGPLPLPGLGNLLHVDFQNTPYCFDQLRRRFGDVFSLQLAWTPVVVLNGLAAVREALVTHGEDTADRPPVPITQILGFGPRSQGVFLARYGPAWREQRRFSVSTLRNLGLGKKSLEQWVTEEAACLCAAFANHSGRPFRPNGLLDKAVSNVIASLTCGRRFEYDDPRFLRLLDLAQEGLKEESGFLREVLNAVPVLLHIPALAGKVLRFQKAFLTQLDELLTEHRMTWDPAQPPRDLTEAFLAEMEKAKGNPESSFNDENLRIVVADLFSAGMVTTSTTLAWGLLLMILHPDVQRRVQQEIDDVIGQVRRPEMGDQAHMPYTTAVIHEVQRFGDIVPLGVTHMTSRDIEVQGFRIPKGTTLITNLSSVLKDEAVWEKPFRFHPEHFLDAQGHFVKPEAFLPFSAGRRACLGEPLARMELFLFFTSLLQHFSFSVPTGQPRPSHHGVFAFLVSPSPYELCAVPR
# Chain of Cytochrome P450 2C9 (Homo sapiens) (P11712 whole entry, looked up): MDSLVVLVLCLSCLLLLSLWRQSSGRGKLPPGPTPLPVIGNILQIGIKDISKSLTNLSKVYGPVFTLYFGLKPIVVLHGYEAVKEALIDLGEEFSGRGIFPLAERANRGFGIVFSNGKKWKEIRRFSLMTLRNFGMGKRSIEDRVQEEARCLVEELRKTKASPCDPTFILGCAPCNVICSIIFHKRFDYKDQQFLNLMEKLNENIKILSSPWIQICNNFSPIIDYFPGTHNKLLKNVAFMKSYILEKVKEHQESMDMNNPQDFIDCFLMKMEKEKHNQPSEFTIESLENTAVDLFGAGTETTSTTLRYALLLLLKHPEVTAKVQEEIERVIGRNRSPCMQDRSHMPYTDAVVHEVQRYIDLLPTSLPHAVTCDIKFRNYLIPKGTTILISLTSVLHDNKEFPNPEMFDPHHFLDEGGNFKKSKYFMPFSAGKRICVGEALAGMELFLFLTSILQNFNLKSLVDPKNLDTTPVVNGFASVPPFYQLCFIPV
# Chain of Muscarinic acetylcholine receptor M1 (Rattus norvegicus) (P08482 whole entry, looked up): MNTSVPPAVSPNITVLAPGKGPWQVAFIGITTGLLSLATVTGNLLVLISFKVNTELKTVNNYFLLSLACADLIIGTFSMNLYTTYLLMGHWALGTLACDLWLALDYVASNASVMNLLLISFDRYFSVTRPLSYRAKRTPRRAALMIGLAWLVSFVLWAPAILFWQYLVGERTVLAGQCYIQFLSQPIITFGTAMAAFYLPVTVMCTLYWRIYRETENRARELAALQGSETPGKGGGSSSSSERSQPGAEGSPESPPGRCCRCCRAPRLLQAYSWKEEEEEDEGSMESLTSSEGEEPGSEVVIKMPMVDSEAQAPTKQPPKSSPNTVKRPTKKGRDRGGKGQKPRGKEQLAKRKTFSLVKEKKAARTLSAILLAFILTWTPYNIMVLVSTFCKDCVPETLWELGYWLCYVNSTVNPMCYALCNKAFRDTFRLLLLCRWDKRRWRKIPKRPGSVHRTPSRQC
smiles,measurement,setting,value
COCOc1ccc(Br)cc1C(=O)/C=C\c1ccc2c(c1)OCO2,Potency,[1],2000 nM (active)
same,Potency,[2],3160 nM (active)
same,"activity change, positive = activation",[3],-91.5% [at 11.4 µM]
same,Potency,[4],3160 nM (active)
same,Potency,[5],63.1 nM (active)
CC1=CC[C@@H]2[C@@H](C1)c1c(O)cc(CC#CCCCNS(C)(=O)=O)cc1OC2(C)C,Potency,[2],2510 nM (active)
same,Potency,[3],inactive
Cc1[nH]cnc1CCN,Potency,[2],inactive
COC(=O)[C@H]1C(=O)c2ccccc2O[C@@](C(=O)OC)(c2ccccc2)[C@@H]1c1ccccc1,Potency,[2],3980 nM (active)
same,"activity change, positive = activation",[3],-63.3% [at 11.4 µM]
Nc1nc(N)c2nc(CNc3ccc(C(=O)N[C@H](CCC(=O)O)C(=O)O)cc3)cnc2n1,Potency,[1],inactive
same,outcome,[6],inactive
same,outcome,[7],inactive
O=C1C=CC(=O)c2c1ccc1c2ccc2ccccc21,Potency,[1],1260 nM (active)
same,Potency,[5],1580 nM (active)
CCCCCCCCCCCCCC(=O)OC1C(C)[C@@]2(O)C(C=C(CO)C[C@]3(O)C(=O)C(C)=C[C@H]23)[C@@H]2C(C)(C)[C@]12OC(C)=O (stereo not given in full),Potency,[2],inactive
CC(C)=CCCC(C)C1CC[C@@]2(C)C3=C(CC[C@@]12C)C1(C)CCC(O)C(C)(C)C1CC3 (stereo not given in full),Potency,[2],15800 nM (active)
same,Potency,[3],inactive
c1ccc(CN2CCC3(CCc4ccccc43)CC2)cc1,Potency,[4],6.3 nM (active)
COc1cc2c(cc1OC)[C@@H]1C(=O)c3ccc(OC)c(CC=C(C)C)c3OC1CO2 (stereo not given in full),Potency,[8],inactive
CC(C)CCCC1(C)C=Cc2c(O)c3c(c(CCC(C)C)c2O1)OC12C(CC4CC1C(C)(C)OC2(CCC(C)C(=O)O)C4O)C3=O (stereo not given),Potency,[8],inactive
O[Si@](CCCN1CCCCC1)(c1ccc(F)cc1)C1CCCCC1,Potency,[3],inactive
same,Potency,[4],501 nM (active)
same,outcome,[6],inactive
same,outcome,[7],inactive
CC(=O)Oc1ccc2c(c1)CCC1C2CC[C@]2(C)C(OC(C)=O)CCC12 (stereo not given in full),Potency,[3],inactive
C[C@@]12CC[C@H]3[C@H](CC=C4C[C@@H](O)CC[C@@]43C)[C@@H]1CC[C@@H]2N(CCO)CCO,"activity, negative = inhibition",[5],79.2% [at 11.4 µM]
C[C@@H]1OC=C2[C@@H](O)[C@H]3O[C@H]3C(=O)[C@@]23[C@H]1[C@H]1C2=C([C@@H](O)[C@H]4O[C@@H]4C2=O)[C@@H]3O[C@@H]1C,"activity, negative = inhibition",[5],53.9% [at 11.4 µM]
Clc1ccc(C(c2ccc(Cl)cc2)n2cc[n+](C[C@@H](OCc3ccc(Cl)cc3Cl)c3ccc(Cl)cc3Cl)c2)cc1,Potency,[3],inactive
same,Potency,[4],39.8 nM (active)
same,Potency,[9],14100 nM (active)
same,outcome,[6],inactive
same,outcome,[7],inactive
O=c1[nH]c(=O)n([C@H]2C[C@H](O)[C@H](CO)O2)cc1/C=C\Br,Potency,[3],inactive
same,outcome,[6],inactive
same,outcome,[7],inactive
COc1cc(C(=O)OC2CC[C@]3(C)C4CCC5[C@]6(O)CC(O)[C@]7(O)C(CN8CC(C)CCC8[C@]7(C)O)[C@]6(O)C[C@@]53O[C@]24O)cc(OC)c1OC (stereo not given in full),Potency,[3],inactive
CCN(CC)c1ccc2c(C)cc(=O)oc2c1,Potency,[3],inactive
CC(=O)[C@]1(O)CC[C@@H]2[C@H]3C[C@@H](C)C4=CC(=O)CC[C@@]4(C)[C@H]3[C@@H](O)C[C@]21C,"activity change, positive = activation",[3],-33% [at 11.4 µM]
C=CCc1cc(OC)c2c(c1OC)OCO2,Potency,[3],inactive
same,Potency,[8],inactive
same,outcome,[10],inactive
CCC(C(=O)C(C)C(O)C(C)CCc1ccc(C)c(O)c1C(=O)O)C1OC(CC)(C2CC[C@@](O)(CC)C(C)O2)CC1C (stereo not given in full),Potency,[3],inactive
COc1cc2ccc(=O)oc2c2ccoc12,Potency,[3],inactive
same,outcome,[10],inactive
CN1[C@@H](CC(=O)c2ccccc2)CCC[C@@H]1C[C@@H](O)c1ccccc1,Potency,[11],12600 nM [stimulated with 10 pM TNF alpha] (active)
same,Potency,[12],5620 nM (active)
same,outcome,[7],inactive
O=C(C[n+]1ccc2ccccc2c1)c1ccc2ccc3ccccc3c2c1,Potency,[4],794 nM (active)
C[C@@H](COc1ccccc1)N(CCCl)Cc1ccccc1,Potency,[4],1580 nM (active)
same,outcome,[6],inactive
same,outcome,[7],inactive
COC(=O)[C@H]1C[C@H]2CC[C@H](O)C[C@H]2N1CC1CC1,Potency,[3],inactive
O=C(O)c1cc2c(cc1S(=O)(=O)O)[C@H]1[C@@H]([C@H]3[C@H]2[C@@]2(Cl)C(Cl)=C(Cl)[C@]3(Cl)C2(Cl)Cl)[C@]2(Cl)C(Cl)=C(Cl)[C@@]1(Cl)C2(Cl)Cl,"activity change, positive = activation",[3],-41.4% [at 11.4 µM]
CC(=O)OC1CCC2C3CCc4cc(O)ccc4C3CCC12C (stereo not given),Potency,[3],inactive
